Source: PubChem BioAssay
Shown are actives, neighbours in structure and some others; about 10% of the full set was active somewhere.
GPT2 inhibitor: GPT2 alanine aminotransferase inhibition. Q8TD30. 100,000 tested, 0.25% active. Potency, µM (highest dose often 57.7 µM), inactives show top-dose activity change, negative = inhibition, actives largely listed as inhibitors. Recombinant GPT2, coupled pyruvate oxidase/HRP Amplex Red fluorescence; further: nearly all actives have a fitted effect of over 60% in size
Target sequence (Q8TD30 whole entry, looked up): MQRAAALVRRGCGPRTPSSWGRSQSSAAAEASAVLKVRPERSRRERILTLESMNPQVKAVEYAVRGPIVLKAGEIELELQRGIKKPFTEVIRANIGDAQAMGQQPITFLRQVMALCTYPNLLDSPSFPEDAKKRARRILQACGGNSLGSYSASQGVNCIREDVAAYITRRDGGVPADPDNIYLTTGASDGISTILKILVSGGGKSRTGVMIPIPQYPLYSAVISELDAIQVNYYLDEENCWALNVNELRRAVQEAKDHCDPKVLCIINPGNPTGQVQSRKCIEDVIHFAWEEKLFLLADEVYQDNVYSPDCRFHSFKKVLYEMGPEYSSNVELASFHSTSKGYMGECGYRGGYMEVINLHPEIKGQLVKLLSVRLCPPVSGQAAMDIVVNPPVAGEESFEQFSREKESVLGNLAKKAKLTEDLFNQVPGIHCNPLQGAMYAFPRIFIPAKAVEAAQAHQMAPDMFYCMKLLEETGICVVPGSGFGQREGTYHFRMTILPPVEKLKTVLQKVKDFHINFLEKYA
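GPT2 10ng/uL, a-KG 250uM, L-Ala 2mM, HEPES pH7.5 + 0.0001% Tween; 30 min RT. Then Amplex mix (PO/HRP/ThPP), 30 min RT dark, fluorescence. AOA 50uM used as positive control.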
Luciferase inh: blocks purified firefly luciferase enzyme activity | purified P. pyralis luciferase, luminescence, biochemical | Potency, µM (series often up to 115 µM), most hits filed as inhibitors | 76,000 tested, 2.5% active | AID 1347043; further: nearly all actives have a fitted effect of over 65% in size
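Luminescence read by CCD imager after adding enzyme (10nM final) to wells holding compound, titrated in qHTS. Substrates 10uM each D-luciferin and ATP; buffer 50mM Tris acetate pH 7.5, 10mM Mg acetate, Tween-20, BSA.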
hNpr1 antagonist: blocks ANP-stimulated signaling of human Npr1 receptor; HEK293 hNpr1 GloSensor cGMP, ANP-stimulated luminescence; P16066; AID 1347048; 76,000 tested, 1.6% active; Potency, µM (top dose mostly 46.3 µM), for the others: at the top dose activity change, negative = inhibition, actives largely listed as inhibitors; calls by dose curve; further: nearly all actives have a fitted effect of over 60% in size
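Compound pre-incubated 30 min at room temperature on GloSensor-loaded HEK293 cells stably carrying hNpr1 and the pGS-40F cGMP biosensor. Stimulation uses hNppA at 0.1 nM final; luminescence is taken at baseline and 20 min post-agonist.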
HEK293 tox: kills HEK 293 cells | 94,000 tested, 6.6% active | Potency, µM (titrated, usually from 115 µM), for the others: top-dose activity change, negative = cytotoxicity, hits mostly inhibitors | HEK 293 viability, ATP luminescence (CellTiter-Glo), 48-72 h; further: nearly all actives have a fitted effect of over 60% in size
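Viability of HEK 293 cells, plated at 250 cells/well, was judged by cellular ATP after compound treatment for 48 or 72 hr. Luminescence was imaged 10 min after CellTiter-Glo addition at room temperature.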
3T3 cytotox: NIH 3T3 cell cytotoxicity. NIH 3T3 viability, CellTiter-Glo ATP luminescence, 48-72 h. Potency, µM (titrated, usually from 96.7 µM), for inactives: top-dose activity change, negative = cytotoxicity, most hits filed as inhibitors. 94,000 tested, 4.3% active; further: nearly all actives have a fitted effect of over 55% in size
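Mouse fibroblast NIH 3T3 cells, 400 per well, received compound via pintool and were incubated for 48 or 72 hr prior to CellTiter-Glo ATP luminescence measurement.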
An asterisk follows results filed as active; ! = not active in a repeat; [ ] = another dose, or the depositor's remark. Unless noted, the call rests on the fitted dose curve; in most records, active means well fitted curve in the direction sought with a large enough effect; inconclusive means small, poorly fitted or top-dose-only effect, or another doubt; inactive means no such curve, though single readings can be large; an effect the other way counts as inactive or inconclusive. On the % scale 0 is the no-effect control and ±100 the full control effect; potency means the concentration at half of the fitted maximal effect.

CC(=O)N1CCN(C(=O)c2ccc3nnc(C4CC4)n3c2)CC1 was read as GPT2 inhibitor -6%[88.5 µM], HEK293 tox 2%[172 µM] and 3T3 cytotox -7%[138 µM].
Screening O=C(NCc1ccc(F)cc1)c1cc(-c2cccc(C(F)(F)F)c2)c2cccn2n1 returned GPT2 inhibitor -13%, HEK293 tox 25µM* and 3T3 cytotox inconclusive.
Cc1ccc(-c2[nH]ncc2CN2CCN(c3ccc(Cl)cn3)CC2)cc1C was read as GPT2 inhibitor inconclusive, Luciferase inh inactive, hNpr1 antagonist 12%, HEK293 tox 35µM* and 3T3 cytotox inconclusive.
Cc1ccc(C(=O)NC2CCN(c3cc(-c4cccs4)[nH]n3)CC2)c(C)c1 was read as GPT2 inhibitor inactive, Luciferase inh inactive, hNpr1 antagonist 0%, HEK293 tox inconclusive and 3T3 cytotox 32µM*.
`COc1ccccc1CN1CCNc2cc(-c3ccnc(C)c3)ncc2C1` gave GPT2 inhibitor -5%[88.5 µM], Luciferase inh 71µM*, hNpr1 antagonist -4%[70.6 µM], HEK293 tox 89µM* and 3T3 cytotox inconclusive.
Cc1noc(-c2ccc(OC(F)(F)F)cc2)c1C(=O)NCc1ccsc1 was read as GPT2 inhibitor inactive, Luciferase inh inactive, hNpr1 antagonist 1%, HEK293 tox inconclusive and 3T3 cytotox -20%.
Screening Cc1nn2c(c1-c1ccccc1-c1ccccc1)N(C(=O)C1CCOCC1)CCC2 returned GPT2 inhibitor 0%[88.5 µM], Luciferase inh inactive, hNpr1 antagonist 3%[70.6 µM], HEK293 tox -10%[172 µM] and 3T3 cytotox inconclusive.
Screening O=C(Nc1ccccc1)N1CCN(c2nccc(Nc3ccccc3Cl)n2)CC1 returned GPT2 inhibitor inconclusive, HEK293 tox 50µM* and 3T3 cytotox inconclusive.
C=CCNC(=O)N[C@H]1CO[C@H]2[C@@H]1OC[C@@H]2Nc1nccc(-c2ccc(OC)cc2)n1 was read as GPT2 inhibitor -1%[88.5 µM], Luciferase inh inactive, hNpr1 antagonist -2%[70.6 µM], HEK293 tox 89µM* and 3T3 cytotox inconclusive.
For O=C1CC2(CCN(Cc3ccc(F)cc3)CC2)Oc2ccccc2N1 the results were GPT2 inhibitor -22%, Luciferase inh inactive, hNpr1 antagonist 4%, HEK293 tox inconclusive and 3T3 cytotox -10%.
COc1ccc(-c2cc(N3CCCC(NC(=O)c4ccc(N(C)C)cc4)C3)n[nH]2)cc1 (stereo not given) was read as GPT2 inhibitor inactive, Luciferase inh 7.1µM*, hNpr1 antagonist -24%, HEK293 tox 45µM* and 3T3 cytotox inconclusive.
`O[C@@H]1C[C@@H](c2nc(-c3ccccc3)no2)N(Cc2ccccc2)C1` gave GPT2 inhibitor -49%[88.5 µM], Luciferase inh inactive, hNpr1 antagonist -6%[70.6 µM], HEK293 tox -13%[172 µM] and 3T3 cytotox inconclusive.
`COc1ccc(-n2cc(CN3CCN(C)C(C)C3)c(-c3cccc(F)c3)n2)cc1` (stereo not given) gave GPT2 inhibitor 1%, Luciferase inh inconclusive, hNpr1 antagonist -4%, HEK293 tox 35µM* and 3T3 cytotox 32µM*.
For COc1ccccc1CN1CCNc2cnc(Oc3ccccc3)cc2C1 the results were GPT2 inhibitor inactive, Luciferase inh inactive, hNpr1 antagonist -14%[70.6 µM], HEK293 tox inconclusive and 3T3 cytotox inconclusive.
`CC(C)OC(=O)N1CCC(Oc2ccc3c(cnn3CCC(=O)O)c2)CC1` gave GPT2 inhibitor -7%[88.5 µM], Luciferase inh inactive, hNpr1 antagonist 1%[70.6 µM], HEK293 tox 4%[172 µM] and 3T3 cytotox inconclusive.
Screening O=C(CN1C(=O)NC2(CCCCC2)C1=O)Nc1ccc(C(F)(F)F)cc1 returned GPT2 inhibitor inactive, Luciferase inh inactive, hNpr1 antagonist 0%, HEK293 tox 28µM* and 3T3 cytotox inconclusive.
For COc1cc(NC(=O)O[C@@H]2CC[C@]3(C)C(CC[C@@H](O)[C@H]3CC(=O)N3CCC[C@H]3CO)[C@]2(C)CO)cc(OC)c1 (stereo not given in full) the results were GPT2 inhibitor -8%, Luciferase inh inactive, hNpr1 antagonist 4%, HEK293 tox inactive and 3T3 cytotox inactive.
Screening CCc1cc(N2CCN(C(=O)[C@H]3CCC[C@@H](O)C3)CC2)ncn1 returned GPT2 inhibitor inactive, Luciferase inh inactive, hNpr1 antagonist 5%, HEK293 tox -9% and 3T3 cytotox -15%.
Cc1oc(C2CCN(C(=O)CCc3cc(Cl)no3)CC2)nc1C(=O)N1CCOCC1 was read as GPT2 inhibitor inactive, HEK293 tox 3% and 3T3 cytotox -4%.
For O=c1[nH]c(C2CCCN(Cc3ccccc3)C2)nc2ccc(F)cc12 (stereo not given) the results were GPT2 inhibitor -13%[88.5 µM], Luciferase inh inactive, hNpr1 antagonist -12%[70.6 µM], HEK293 tox 50µM*! and 3T3 cytotox 28µM*!.
CC(=O)Nc1cccc(-c2ccc3c(n2)CN(Cc2nc4ccccc4s2)C(=O)CO3)c1 was read as GPT2 inhibitor -10%, Luciferase inh inconclusive, hNpr1 antagonist -7%, HEK293 tox inconclusive and 3T3 cytotox inconclusive.
For COc1cccc(C(=O)Nc2cccc(-c3nnc4n3CCCC4)c2)c1OC the results were GPT2 inhibitor inactive, Luciferase inh inactive, hNpr1 antagonist -15%, HEK293 tox -12% and 3T3 cytotox inconclusive.
CC#CCn1cc2c3c(cccc31)[C@H](CC(C)C)N[C@H](C(=O)NCCC)C2 was read as GPT2 inhibitor 1%[88.5 µM], Luciferase inh inactive, hNpr1 antagonist -5%[70.6 µM], HEK293 tox 56µM* and 3T3 cytotox 40µM*.
Screening Fc1ccccc1-c1noc(-c2nc(-c3ccncc3)no2)n1 returned GPT2 inhibitor -2%, Luciferase inh inactive, hNpr1 antagonist -15%, HEK293 tox 6% and 3T3 cytotox inactive.
For CN(C)c1cccc(C(=O)NC2CCCN(c3cc(-c4ccc(F)cc4)[nH]n3)C2)c1 (stereo not given) the results were GPT2 inhibitor -8%, Luciferase inh 16µM*, hNpr1 antagonist -10%, HEK293 tox inconclusive and 3T3 cytotox inconclusive.
`Clc1cccc(CN2CC(CNc3cccnc3)C3(C2)CN(c2ccccc2)C3)c1` (stereo not given) gave GPT2 inhibitor 0%[88.5 µM], Luciferase inh inactive, hNpr1 antagonist -20%[70.6 µM], HEK293 tox inconclusive and 3T3 cytotox inconclusive.
`CN(C)Cc1nnc(C2CC(NC(=O)c3ccc4scnc4c3)C2)n1C` (stereo not given) gave GPT2 inhibitor 5.6µM*!, Luciferase inh inactive, hNpr1 antagonist -6%, HEK293 tox -22% and 3T3 cytotox -2%.
`COc1ccc(C2(C(=O)NCCc3ncc(C)n3C3CC3)CC2)cc1` gave GPT2 inhibitor inactive, Luciferase inh inactive, hNpr1 antagonist 4%, HEK293 tox inconclusive and 3T3 cytotox -28%.
